Out of some 64,000 compounds screened, about 55 (0.09%) were called active. How the calls were made is not given here. A selection follows.
Molecular target: Alkaline phosphatase, tissue-nonspecific isozyme (Homo sapiens) (UniProt P05186)
Assay: human TNAP enzyme inhibitors, biochemical, luminescent (AID 518);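 further: plate controls were vehicle for no effect and reference inhibitor for full effect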
Settings: purified TNAP enzyme, luminescent substrate readout; at 20 µM; active compounds read high

Sequence of Alkaline phosphatase, tissue-nonspecific isozyme (Homo sapiens) (P05186 whole entry, looked up): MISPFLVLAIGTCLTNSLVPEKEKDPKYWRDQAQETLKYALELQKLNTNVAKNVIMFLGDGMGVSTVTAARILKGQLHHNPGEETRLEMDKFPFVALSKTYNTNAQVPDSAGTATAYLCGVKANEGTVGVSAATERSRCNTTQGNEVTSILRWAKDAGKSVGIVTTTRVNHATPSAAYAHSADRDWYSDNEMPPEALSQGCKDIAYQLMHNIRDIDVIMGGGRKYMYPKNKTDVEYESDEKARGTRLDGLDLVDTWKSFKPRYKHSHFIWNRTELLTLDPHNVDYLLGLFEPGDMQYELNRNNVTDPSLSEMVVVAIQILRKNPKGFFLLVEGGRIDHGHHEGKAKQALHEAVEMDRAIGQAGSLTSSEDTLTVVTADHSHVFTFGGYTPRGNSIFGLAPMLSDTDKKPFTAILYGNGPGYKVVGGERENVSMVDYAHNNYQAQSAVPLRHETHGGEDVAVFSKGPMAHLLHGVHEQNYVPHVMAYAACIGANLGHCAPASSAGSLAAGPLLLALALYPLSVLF

inhibition, inactive:
COCc1[nH]nc2c1C(c1ccc(OC)cc1)C(C#N)=C(N)O2 (stereo unspecified) 16.1%
COCc1[nH]nc2c1C(c1ccc(OC)c(OC)c1)C(C#N)=C(N)O2 (stereo unspecified) 7.1%
COc1ccccc1C1C2C(=O)N(c3ccccc3)C(=O)C2ON1c1ccccc1 (stereo unspecified) -0.2%
O=c1[nH]c(-c2ccccc2O)nc2c1CCCC2 8.8%
Cc1ccc(NC(=O)c2cc(-c3ccco3)on2)cc1 8.1%
O=C(CN1CCC(n2nnc3cc(F)ccc32)CC1)Nc1ccccc1N1CCOCC1 6.7%
COc1ccc(S(=O)(=O)Nc2cc(Cl)ccc2OC)cc1 14.2%
O=c1cc(-c2ccccc2)nc2nc(COc3ccccc3)[nH]n12 1.9%
O=C(NCc1ccccc1)c1cc(=O)nc2sc(-c3ccccc3)nn12 9.8%
CCn1c(CNC(=O)c2cccs2)nnc1SCC(=O)NCCc1ccccc1 14%
C=CCN1C(=O)CS/C1=N/c1nccs1 8.1%
O=C1C2C3C=CC(C3)C2C(=O)N1c1n[nH]c(CCc2ccccc2)n1 (stereo unspecified) 36.8%
O=C1c2ccccc2C(=O)N1c1n[nH]c(CCc2ccccc2)n1 22.8%
Cc1ccc(NC(=O)Cn2cnc3c(=O)n(C)c(=O)n(C)c32)c(C)c1 3.9%
CN(C)c1[nH]c(=O)c(C#N)c2c1CCN2Cc1ccccc1 11.1%
CCOc1ccc(C2C(C#N)=C(N)Oc3nc[nH]c(=O)c32)cc1OC (stereo unspecified) 4.4%
O=C(CC(Nc1ccccc1)C(=O)O)c1ccccc1 (stereo unspecified) 15.2%
CCOc1ccc(OCC)c(NS(=O)(=O)c2ccc3c(c2)n(C)c(=O)c(=O)n3C)c1 0.5%
CCOc1ccc(CC(=O)Nc2c(C(N)=O)oc3ccccc23)cc1OCC 5.9%
CCN(CC)C(=O)c1c[nH]c2ccc(S(=O)(=O)Nc3cc(C)cc(C)c3)cc2c1=O 5.8%
CS(=O)(=O)N(CC(=O)NC1CCCCC1)c1cccc(Cl)c1 6.8%
COc1cccc(C(=O)Nc2ccccc2N2CCCC2)c1 9.9%
O=C(Cn1cc2c(n1)CCCCC2)NCc1ccccc1 9.1%
Cc1ccc(NC2CC(=O)N(c3ccc(N4CCCCC4)cc3)C2=O)cc1 (stereo unspecified) 6.6%
COc1ccc(CC(=O)Nc2cccc(-c3nnc(-c4ccccc4)o3)c2)cc1OC 6.4%
O=C(Nc1ccccc1)NC1(C(=O)NCc2ccc3c(c2)OCO3)CCCCC1 -0.2%
COc1cc(C2c3c(oc4c(C)cc(C)cc4c3=O)C(=O)N2Cc2cccnc2)cc(OC)c1OC (stereo unspecified) 4.1%
Cc1ccc(-c2nc(CS(=O)CC(=O)NCc3ccccn3)c(C)o2)cc1 (stereo unspecified) -7.5%
CN(C)/C=N/c1nc2ccc3c(c2s1)CCCC3 12.3%
COc1ccc(N2CCN(CC(=O)Nc3cc4c(cc3C(C)=O)OCO4)CC2)cc1 3.8%
CSc1ccccc1C(=O)NCc1ccc2c(c1)OCO2 7.3%
O=C(Nc1ccccc1)N(C1=NCCCCS1)c1ccccc1 8.3%
C=C(C)Cn1c(SCC(=O)O)nnc1-c1ccc(C(C)(C)C)cc1 10.6%
Nc1c(S(=O)(=O)c2cccc(Cl)c2)c2nc3ccccc3nc2n1/N=C/c1ccc(O)c(O)c1 11.3%
CSC1=C(C#N)C(c2cccs2)CC(=O)N1C (stereo unspecified) 10.5%
Cc1ccc(N(CC(=O)N2CCN(c3ccc(F)cc3)CC2)S(=O)(=O)c2c(C)nn(C)c2C)cc1 8.6%
O=C(c1ccc(Cl)cc1)N1CCC(c2nc(-c3cccs3)no2)CC1 13.1%
CCC(CC)C(=O)NCCNC(=O)C(CC)CC 10.5%
Cc1ccc(OCC(=O)N2CCN(C(=O)CCC3CCCC3)CC2)cc1 6.3%
Cc1cc2c(c(=O)n1CCN(C)C)C(c1ccccc1Br)C(C#N)=C(N)O2 (stereo unspecified) 9.3%
COCCNC(=O)Nc1ccc2c(c1)N(C)C(=O)CS2 1.5%
O=C(c1cc2ccccn2n1)N1CCN(Cc2ccccc2)CC1 2.9%
Cc1onc(-c2ccccc2Cl)c1C(=O)Nc1ccc(-c2cn3cccnc3n2)cc1 4.9%
CCOC(=O)CN1CC23C=CC(O2)C(C(=O)O)C3C1=O (stereo unspecified) 5.4%
O=C(CSc1nnc(-c2cccnc2)n1-c1ccccc1)Nc1ccccn1 2.6%
COc1ccc(OC)c(S(=O)(=O)NC2CCN(Cc3ccccc3)CC2)c1 6.7%
CC(C)(C)n1ncc2c(=O)n(CC(=O)N3CCCc4ccccc43)cnc21 4%
COc1ccc(-c2nnc(SCC(=O)N3CCOCC3)o2)cc1 3.7%
Cc1nn(Cc2ccccc2)c(C)c1CCC(=O)O 7.6%
N#Cc1ccccc1NC(=O)c1ccccc1OCC(=O)NCc1ccco1 7%
COC(=O)c1ccc(NC(=O)COc2ccc(S(=O)(=O)NC(C)C)cc2)cc1 -1.4%
O=C1CC(c2ccco2)Cc2nc(N3CCN(Cc4ccc5c(c4)OCO5)CC3)ncc21 (stereo unspecified) 10.2%
Cc1noc(C)c1S(=O)(=O)N1CCC(C(=O)N(C)Cc2ccccc2)CC1 -0.3%
CN(Cc1ccccc1)Cc1c(F)cccc1F 5.6%
CN1C(=O)CS(=O)c2ccc(C(=O)NC3CC3)cc21 (stereo unspecified) 10%
CCc1c(C)nc2ncnn2c1N1CCC(C(=O)NCc2cccc(OC)c2)CC1 13%
Cc1ccc(NC(=O)C2CCCN2S(=O)(=O)c2ccc3c(c2)CCC(=O)N3)cc1Cl (stereo unspecified) 9%
N#Cc1cc(Sc2ccccn2)c(Sc2ccccn2)cc1C#N 10.6%
CC(=O)Nc1nc2ccccc2n1CCOc1ccccc1 4.8%
O=C(C1CCCN(S(=O)(=O)c2cccc3cccnc23)C1)N1CCN(c2ccc(F)cc2)CC1 (stereo unspecified) 14.6%
O=c1c2ccccc2nc(SCc2nnc(-c3ccccc3)o2)n1-c1ccccc1 3.6%
O=C(O)c1ccc(S(=O)(=O)c2ccccc2)cc1 8.6%
CC(=O)C(Sc1nc(-c2ccco2)nc2c1c(=O)n(C)c(=O)n2C)C(=O)N(C)C (stereo unspecified) 6%
COc1cccc(N2CCN(C3CC(=O)N(c4ccc(F)c(Cl)c4)C3=O)CC2)c1 (stereo unspecified) 7.6%
O=C(c1ccc(-c2ccccc2)cc1)N1CCN(c2nc3ccccc3o2)CC1 -3.8%
COc1cc(/C=N/n2cnnc2)ccc1OCCOc1ccccc1 2.9%
COc1ccc(OCc2nc(C#N)c(N3CCN(c4ccc(OC)cc4)CC3)o2)cc1 16.1%
O=S(=O)(NCCc1cn2ccccc2n1)c1cccs1 1.2%
CC(=O)N1CCC(N(C(=O)Nc2ccc(C)c(C)c2)C2CCCC2)CC1 6.3%
CC1Cc2ccccc2N1C(=O)C1CCCN(S(=O)(=O)c2cccc3nsnc23)C1 (stereo unspecified) 15.5%
O=C(CSCc1ccccc1)N1CCN(c2ccc(F)cc2)CC1 5.6%
CSc1nc2c(c(=O)[nH]c(=O)n2C)n1C/C=C(\C)Cl 11.8%
O=C(Cn1ncc2c1-c1ccccc1OC2)N1CCN(c2ccccn2)CC1 16.3%
Cn1c(SCC(=O)N2CCOCC2)nnc1-c1ccccc1 3.9%
CCOc1cccc(-c2nnc3sc(-c4cc(OC)c(OC)cc4OC)nn23)c1 8.9%
CC(NC(=O)C(c1ccccc1)c1ccccc1)C(=O)O (stereo unspecified) 10%
CN(CC(=O)NCCC1=CCCCC1)S(=O)(=O)c1ccc2c(c1)CCC(=O)N2 6.5%
Cc1csc(NC(=O)CSc2nnc(-c3ccncc3)o2)n1 13.3%
Cc1ccc(-c2nc(CS(=O)(=O)CC(=O)N3CC(C)CC(C)C3)c(C)o2)cc1 (stereo unspecified) 2.5%
CCC1(c2ccc(F)cc2)NC(=O)N(CC(=O)c2ccc[nH]2)C1=O (stereo unspecified) 11.1%
Cc1ccc(-n2c(SCC(N)=O)nnc2-c2ccccn2)cc1 5.9%
Cc1nc(CN2CCN(C(=O)c3ccc(Br)cc3)CC2)cs1 8.9%
CC1(C)CC(=O)C2=C(C1)N(CC1CCCO1)C(=O)NC2(C(F)(F)F)C(F)(F)F (stereo unspecified) 7.8%
COc1cc(/C=N/n2cnnc2)ccc1OCC(=O)N1CCOCC1 9.7%
Cc1cc(C(=O)CSc2nncs2)c(C)n1-c1c(C)n(C)n(-c2ccccc2)c1=O 6.8%
COc1ccc(NC(=O)CSc2nnc(Cc3cccn3C)n2CCc2ccccc2)cc1OC 21.5%
Cc1oc(CC(C)C)cc1C(=O)Nc1ccc(C(=O)O)cc1 -1.6%
C=CCn1c(COc2ccccc2)nnc1SCc1ccc(C#N)cc1 5%
O=C1C2CCCN2C(c2ccccc2)N1c1cccc(Cl)c1 (stereo unspecified) 2.8%
COc1ccc(-c2ccc(-c3noc(-c4ccccc4C)n3)c(OC)n2)cc1 6.5%
CCCCn1c(Cl)nc2c1c(=O)n(C)c(=O)n2C 13.4%
CCOc1ccc(S(=O)(=O)Nc2nc3ccccc3nc2N2CCN(C)CC2)cc1 0.5%
O=C(c1cccnc1)N1CCN(C(=O)c2cccs2)CC1 4.7%
Cc1ccc(CC(=O)Nc2cccc(C)n2)cc1 6%
C=CCOC(=O)CCCC(=O)NC1CCCCC1 3.4%
CCOC(=O)C1Cc2cc3c(cc2C1=O)CC(C(=O)OCC)C3=O (stereo unspecified) 8.4%

— PubChem BioAssay AID518 (Sanford-Burnham Center for Chemical Genomics, 2006)
